Laboratory results reported in PubChem BioAssay.
Activity calls are given as the source filed them.

system: XIP peptide (Xip251-270) binding; assay: small-molecule binders of XIP peptide, primary screen, biochemical, small-molecule microarray, fluorescence 635/667 nm, 0.1 µg/mL protein (AID 1182); settings: fluorescent protein binding, 635 nm, higher = more signal, called active from +8 up or from −8 down

Composite z-score, inactive:
O=C1O[C@@H](c2ccccc2)[C@@H](c2ccccc2)N2[C@@H](c3ccc(O)cc3)[C@]3(C(=O)Nc4ccc(C#CCCO)cc43)[C@@H](C(=O)Nc3nc4ccccc4s3)[C@H]12 0.336
C=CCOC(=O)[C@@H]1[C@H]2C(=O)O[C@H](c3ccccc3)[C@H](c3ccccc3)N2[C@H](c2ccc(OCCOC(=O)[C@H]3C[C@H]4C(=O)N[C@@H](CCCCN(C)C)C(=O)N4[C@H]3c3cccc(OCCO)c3)cc2)[C@@]12C(=O)Nc1ccc(I)cc12 1.78
Cc1c(NC(=O)/C(C#N)=C/C=C/c2ccc(N(C)C)cc2)c(=O)n(-c2ccccc2)n1C 1.41
O=C1C2C=CC(C(O)c3cc(C(F)(F)F)cc(C(F)(F)F)c3)N(Nc3ccc([N+](=O)[O-])cc3)C2C(=O)N1c1ccccc1 (centres undefined) 0.131
O=C1NC(=O)C2C1C=CC(C(O)c1cc(C(F)(F)F)cc(C(F)(F)F)c1)N2Nc1ccc(Cl)cc1Cl (centres undefined) 1.75
CO[C@H]1O[C@H](CO)[C@@H](OC(=O)Nc2ccccc2-c2ccccc2)[C@H](OC(=O)Nc2ccc3c(c2)OCO3)[C@@H]1OC(=O)Nc1ccc2c(c1)OCO2 0.882
Cc1ccc(F)cc1S(=O)(=O)N[C@@H]1CCN(Cc2ccc(Oc3ccccc3)cc2)C1 0.401
CCOC(=O)C1=CC[C@@H](c2ccccc2)N(S(=O)(=O)c2ccc(C)cc2)C1 -0.4
Cc1ccc(S[C@]2(C(=O)NCC(F)(F)F)CC(=O)N(Cc3ccccc3)[C@@H]2c2ccc(CO)cc2)cc1 1.02
CC(C)CNC(=O)[C@@H]1c2ccccc2C(=O)N(Cc2cc(F)cc(C(F)(F)F)c2)[C@H]1c1ccc(CO)cc1 1.02
CCN(CC)c1ccc(N2CC=CC34O[C@@H]5/C=C\CCC(C)OC(=O)C5[C@H]3C(=O)N(CCO)[C@@H]4C2=O)cc1 (some centres undefined) 1.27
COc1ccccc1CN1C(=O)c2ccccc2[C@@H](C(=O)NC(C)C)[C@@H]1c1ccc(CO)cc1 0.0282
[N-]=[N+]=NCc1ccccc1[C@H]1OC(c2ccc(OCCCO)cc2)=N[C@@]1(CCS(=O)(=O)c1ccccc1)C(N)=O 1
C=CCOC(=O)[C@@H]1[C@H]2C(=O)O[C@H](c3ccccc3)[C@H](c3ccccc3)N2[C@H](c2ccc(OCCOC(=O)[C@H]3C[C@H]4C(=O)N[C@@H](CCCC[N+](C)(C)C)C(=O)N4[C@H]3c3ccc(O)cc3)cc2)[C@@]12C(=O)Nc1ccc(I)cc12 0.708
C=C(CCCC)/C(=C/C[C@@H](OC(C)=O)c1ccc(CO)o1)c1cc(C(=O)OC)ccc1OC 0.207
CC(C)C(O)C1C=CC2C(=O)N(C)C(=O)C2N1N(c1ccccc1)c1ccccc1 (centres undefined) 0.618
C=CCNC(=O)[C@@H]1[C@H]2C(=O)O[C@H](c3ccccc3)[C@H](c3ccccc3)N2[C@H](c2ccc(OCCO)cc2)[C@@]12C(=O)N(C(=O)OCCOC)c1ccc(C#CC3=CCCCC3)cc12 0.0094
COCCOC(=O)N1C(=O)[C@@]2(c3cc(C#Cc4ccc(OC)cc4)ccc31)[C@H](C(=O)N1CCCCCCC1)[C@H]1C(=O)O[C@H](c3ccccc3)[C@H](c3ccccc3)N1[C@@H]2c1ccc(O)cc1 1.73
COC(=O)Cn1c(C(=O)N2CCCC2)cc2c1C[C@H]1CN(C(=O)c3ccccc3)[C@@](Cc3ccc(F)cc3)(C(=O)OC)[C@@H]21 0.243
NCCCCCNC(=O)[C@@H]1C[C@@H]2C(=O)N[C@@H](CCCCN)C(=O)N2[C@@H]1c1cccc(OCCO)c1 0.824
Cc1ccc(S[C@]2(C(=O)NC(C)C)CC(=O)N(Cc3ccccc3C(F)(F)F)[C@@H]2c2ccc(CO)cc2I)cc1 0.136
COCCOC(=O)N1C(=O)[C@@]2(c3cc(C#CC4(O)CCCCCC4)ccc31)[C@H](C(N)=O)[C@H]1C(=O)O[C@H](c3ccccc3)[C@H](c3ccccc3)N1[C@@H]2c1ccccc1OCCO -0.0203
C=CC[C@H](OC(=O)Nc1ccc(OC)cc1)c1ccc(O)c2ccccc12 -0.104
COCC(=C=CC[C@H](O)c1cccc(OCCO)c1)C[C@H](O)c1ccccn1 0.198
